Measurements as given in PubChem BioAssay.
“And” between values parts separate entries of the source, which are not always exact repeats. Equal entries are not always repeated. Records with an inconclusive call do not appear. The source made the active and inactive calls. Unless noted, the rule behind the calls is not given here.

Assays:
[1] = P. berghei load reduction in hepatocytes – cell-based, HepG2, luciferase luminescence, HepG2 viability, primary screen (AID 624349; in the data active = parasite load remaining mostly below about 12%, no sharp cut-off; inactive = mostly above about 10%;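 note: 100% = mean of DMSO negative control wells on the same plate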); conditions: P. berghei liver stage in HepG2, luciferase luminescence, concentration not given here; parasite load remaining: stronger effect = lower value; viability: measured here: HepG2 viability without parasites
[2] = signal quenchers or enhancers, Cy5 substrate/SSB – biochemical, NIH Clinical Collection, E. coli SSB, artefact control for HCV NS3 helicase inhibitor project (AID 743268); conditions: Cy5-oligo bound E. coli SSB, fluorescence interference
[3] = tested on: Hepatitis C virus NS3 helicase; assay: blockers of NS3h binding to DNA – biochemical, fluorescence polarization, NIH Clinical Collection, primary screen (AID 743270); conditions: NS3 helicase binding to Cy5-dT15 DNA, stronger effect = higher value, concentration not given here
[4] = target: Single-stranded DNA-binding protein (Escherichia coli (strain K12)) (UniProt P0AGE0); assay: SSB-ssDNA binding inhibitors – biochemical, fluorescence polarization, NIH Clinical Collection, counter-screen for HCV NS3 helicase inhibitor project (AID 743271; in the data active = inhibition above about 28%); conditions: E. coli SSB-DNA binding, stronger effect = higher value, concentration not given here
[5] = compounds distorting NS3 helicase fluorescence signal – biochemical, NIH Clinical Collection, artefact control for HCV NS3 helicase inhibitor project (AID 743272); conditions: fluorescence interference counterscreen, HCV NS3 helicase assay; stronger effect = lower value;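 note: HCV NS3 helicase with a Cy5 labelled single stranded DNA probe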
[6] = tested on: Neuropilin-2 / VEGF-C interaction (human); assay: small molecules blocking Neuropilin-2/VEGF-C interaction – biochemical, microplate binding format, z-score (AID 743281); conditions: microplate NRP2/VEGF-C binding assay; stronger effect = lower value
[7] = modulation of C. elegans fzo-1 (AID 1259413);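 note: fzo-1 mutant C. elegans worms in liquid wells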; conditions: C. elegans fzo-1 modulator screen, mean read-out; stronger effect = higher value
[8] = EMT-state selective cytotoxicity in co-culture – imaging, PC-3E GFP, TEM4-18 mCherry, primary screen (AID 1345086;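 active = compounds killing one labelled cell type while sparing the other, by normalised counts and ratio limits, not self-fluorescent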;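 note: cells exposed to compound for 72 h before imaging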;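 for red/green cell ratio (normalised): normalised mesenchymal count divided by normalised epithelial count so high means epithelial killing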); conditions: PC-3E GFP / TEM4-18 mCherry co-culture, imaging cell counts, at 1 µM
[9] = viability loss with induced miR-34 in A549 – imaging, A549 dox-inducible miR-34, nuclei and caspase counts, primary screen (AID 1347080;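 active = compounds whose cell count with miR-34 switched on is under 0.7 times the count with it off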); conditions: A549 miR-34 inducible, Hoechst nuclei count, 48 h
[10] = target: NAD(+) hydrolase SARM1 (Homo sapiens) (UniProt Q6SZW1); assay: blocking NAD cleavage by SARM1 SAM-TIR – cell lysate, NAD-Glo luminescence (AID 1508614;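 active = compound whose remaining NAD level is above about 45 nM, limit read from the data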;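 note: higher remaining NAD means stronger inhibition of SARM1 NADase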); conditions: SAM-TIR HEK293T lysate NADase, at 1 µM, stronger effect = higher value
Chain of NAD(+) hydrolase SARM1 (Homo sapiens) (Q6SZW1 whole entry, looked up): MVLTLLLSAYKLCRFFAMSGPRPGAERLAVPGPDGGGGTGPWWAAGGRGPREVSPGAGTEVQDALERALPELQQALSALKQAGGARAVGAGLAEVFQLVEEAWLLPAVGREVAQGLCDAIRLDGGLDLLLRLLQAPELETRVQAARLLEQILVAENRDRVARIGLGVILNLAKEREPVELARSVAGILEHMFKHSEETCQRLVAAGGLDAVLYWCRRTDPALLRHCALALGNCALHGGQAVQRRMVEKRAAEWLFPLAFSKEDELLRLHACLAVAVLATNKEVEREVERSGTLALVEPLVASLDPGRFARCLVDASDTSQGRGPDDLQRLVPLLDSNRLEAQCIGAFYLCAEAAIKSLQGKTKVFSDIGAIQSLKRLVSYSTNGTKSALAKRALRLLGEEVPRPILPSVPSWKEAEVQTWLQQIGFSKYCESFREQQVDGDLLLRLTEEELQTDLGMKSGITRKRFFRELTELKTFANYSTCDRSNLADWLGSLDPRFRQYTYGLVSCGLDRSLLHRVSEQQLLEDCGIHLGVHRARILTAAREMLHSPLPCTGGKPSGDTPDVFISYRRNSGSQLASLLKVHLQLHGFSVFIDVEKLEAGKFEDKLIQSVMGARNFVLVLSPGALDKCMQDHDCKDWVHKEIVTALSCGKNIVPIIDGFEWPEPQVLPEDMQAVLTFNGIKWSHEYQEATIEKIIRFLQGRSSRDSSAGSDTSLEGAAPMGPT

[11] = galactose survival enhancers in mitochondrial complex I cybrids – cell-based, galactose medium, ATP luminescence, primary screen (AID 1645843;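 active = z-score of at least 1.8 in each of two replicates, scored against plate mean and spread of sample wells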;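 note: positive z means more ATP and so rescue of galactose-driven cybrid death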); conditions: complex I mutant cybrid cells, 72 h, stronger effect = higher value
[12] = tested on: Aerobactin synthetase IucA (Klebsiella pneumoniae); assay: inhibition of K. pneumoniae IucA enzyme – biochemical, Tocris library, absorbance (AID 1345561); conditions: purified IucA enzyme assay, absorbance (OD) read-out; stronger effect = lower value;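 tested at 8 µM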;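 note: 100% = enzyme without compound and 0% = no enzyme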
[13] = compounds altering viability of human ES cells (AID 493140); conditions: human embryonic stem cell survival screen; stronger effect = higher value;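 note: cells exposed to compounds for four days before counting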
[14] = viability loss in pontine glioma line – cell-based, SU-DIPG-XVII, MIPE5.0, CellTiter-Glo, qHTS, dose response (AID 1347060; cut-off not given, nearly all actives have AC50 up to about 26 µM); conditions: CellTiter-Glo ATP luminescence
[15] = viability loss in pontine glioma line – cell-based, SU-DIPG-XIII, MIPE4.0, CellTiter-Glo, qHTS, dose response (AID 1347061; cut-off not given, nearly all actives have AC50 up to about 37 µM;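 note: cells exposed to compound for 48 hours before readout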); conditions: CellTiter-Glo ATP luminescence
[16] = viability loss in pontine glioma line – cell-based, JHH-DIPG-1, MIPE4.0, CellTiter-Glo, qHTS, dose response (AID 1347062; cut-off not given, nearly all actives have AC50 up to about 27 µM;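 for AC50: cells exposed to compound for two days before readout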); conditions: JHH-DIPG-1 viability, CellTiter-Glo ATP luminescence
[17] = viability loss in pontine glioma line – cell-based, SU-DIPG-IV, MIPE4.0, CellTiter-Glo, qHTS, dose response (AID 1347063; cut-off not given, nearly all actives have AC50 up to about 30 µM;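 note: compound exposure lasted 48 hours before the viability readout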); conditions: CellTiter-Glo ATP luminescence
[18] = viability loss in pontine glioma line – cell-based, SU-DIPG-XXV, MIPE5.0, CellTiter-Glo, qHTS, dose response (AID 1347065; cut-off not given, nearly all actives have AC50 up to about 26 µM;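 note: cells exposed to compound for 48 hours before ATP readout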); conditions: CellTiter-Glo ATP luminescence
[19] = growth inhibition of DIPG cells – cell-based, MIPE4.0 library, CellTiter-Glo luminescence, qHTS (AID 1347066; cut-off not given, nearly all actives have AC50 up to about 30 µM;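 note: cells exposed to compound for 48 hours before readout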); conditions: SU-DIPG-VI viability, CellTiter-Glo ATP luminescence
[20] = JHH-DIPG-1 glioma cell viability, MIPE5.0 library, CellTiter-Glo luminescence, qHTS (AID 1347067; cut-off not given, nearly all actives have AC50 up to about 26 µM;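 note: cells exposed to compound for 48 hours before readout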); conditions: JHH-DIPG-1 glioma viability, CellTiter-Glo ATP luminescence
[21] = growth inhibition of DIPG cells – cell-based, MIPE5.0 library, qHTS (AID 1347068; cut-off not given, nearly all actives have IC50 up to about 30 µM); conditions: SU-DIPG-XXV viability
[22] = MELAS cybrid and Rieske KO viability enhancers – cell-based, MELAS cybrids, Rieske KO mouse fibroblasts, CellTiter-Glo, primary screen (AID 1508586;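 active = mean z-score across replicates of 1.96 or higher in either the MELAS or the Rieske mutant cell line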;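 note: z relative to plate mean and SD of compound and empty wells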); conditions: low glucose
[23] = compounds altering circadian rhythm period length – cell-based, LOPAC library, luminescence reporter (AID 2774); conditions: circadian reporter cells, at 7 µM, actives lie on both sides;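 note: values are relative to mean of DMSO wells on each plate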
[24] = tested on: Hepatitis C virus NS3 helicase; assay: blockers of NS3h binding to ssDNA – biochemical, fluorescence polarization, LOPAC1280 library, primary screen (AID 687035; in the data active = inhibition above about 37%); conditions: Purified HCV NS3 helicase, Cy5-dT15 ssDNA binding fluorescence polarization; stronger effect = higher value; concentration not given here
[25] = compounds altering Cy5-DNA-NS3h complex signal – biochemical, LOPAC1280, artefact control for HCV NS3 helicase inhibitor project (AID 687037); conditions: Cy5-DNA-NS3h complex fluorescence interference counterscreen
[26] = blockers of cellular phospholipid synthesis – cell-based, LOPAC library, screen 4, primary screen (AID 1347384); conditions: animal cells, phospholipid biosynthesis inhibition screen; at 10 µM
[27] = target: Mitogen-activated protein kinase 7 (Homo sapiens) (UniProt Q13164); assay: Gal4-ERK5 driven luciferase induction – cell-based, HTS, primary screen (AID 1508626;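 active = luciferase signal above three times the same-plate solvent-only control wells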;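 note: luciferase driven by Gal4-ERK5 fusion binding five Gal4 sites before minimal TATA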); conditions: HeLa Gal4-ERK5 transactivation, 18 h, at 5 µM, stronger effect = higher value
Chain of Mitogen-activated protein kinase 7 (Homo sapiens) (Q13164 whole entry, looked up, the tested form may be a part): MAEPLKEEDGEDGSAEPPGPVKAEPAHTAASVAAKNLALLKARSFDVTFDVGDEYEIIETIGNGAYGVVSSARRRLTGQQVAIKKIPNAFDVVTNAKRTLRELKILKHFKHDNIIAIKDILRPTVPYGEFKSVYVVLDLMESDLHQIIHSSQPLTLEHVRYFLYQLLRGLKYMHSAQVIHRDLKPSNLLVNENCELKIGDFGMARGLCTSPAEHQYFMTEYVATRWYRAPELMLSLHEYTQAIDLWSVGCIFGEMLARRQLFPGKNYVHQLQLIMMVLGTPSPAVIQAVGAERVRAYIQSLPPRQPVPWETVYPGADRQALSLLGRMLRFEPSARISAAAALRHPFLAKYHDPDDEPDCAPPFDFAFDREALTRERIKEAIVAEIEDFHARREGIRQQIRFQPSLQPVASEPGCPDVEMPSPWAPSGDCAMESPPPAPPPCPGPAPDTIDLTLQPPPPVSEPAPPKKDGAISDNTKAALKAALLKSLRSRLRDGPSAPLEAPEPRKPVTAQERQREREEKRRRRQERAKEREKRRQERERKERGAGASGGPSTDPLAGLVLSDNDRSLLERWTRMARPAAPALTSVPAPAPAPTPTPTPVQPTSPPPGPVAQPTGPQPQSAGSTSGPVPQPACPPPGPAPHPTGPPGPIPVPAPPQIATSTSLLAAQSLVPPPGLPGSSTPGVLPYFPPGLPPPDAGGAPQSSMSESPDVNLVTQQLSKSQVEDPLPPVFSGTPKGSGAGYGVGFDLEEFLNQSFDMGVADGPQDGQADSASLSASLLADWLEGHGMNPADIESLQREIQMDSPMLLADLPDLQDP

[28] = stronger effect = lower value, cell number ratio, induced over uninduced
[29] = measured here: relative caspase fold change +Dox/-Dox
[30] = measured here: total cells with miR-34 induction, stronger effect = lower value
[31] = measured here: total cells without miR-34 induction
[32] = MELAS cybrid survival, CellTiter-Glo 48 h, stronger effect = higher value
[33] = Rieske KO mouse fibroblast survival, CellTiter-Glo 72 h

Cc1c(O)c(=O)ccn1C
0.95: normalised cell number ([8]; measured here: mesenchymal TEM4-18 mCherry cell survival)
1.06: normalised cell number ([8]; measured here: epithelial PC-3E GFP cell survival)
77.2%: viability [1]
9520 and 10100: cell count [9, 31]
8280 and 9190: cell count [9, 30]
inactive: parasite load remaining [1] 103% | fluorescence ratio [2] 0.96 | inhibition [3] 1.98% | inhibition [4] 6.83% | fluorescence ratio [5] 0.92 | z-score [6] -1.2 | mean signal [7] 235 | red/green cell ratio (normalised) ([8]; actives lie on both sides, counts scaled to control wells, 1 = unselective) 0.89 | fold change [9, 28] 0.87 and 0.909 | remaining NAD [10] 10 nM | z-score [11] 0.65
0.877 and 1.84: fold change [9, 29]

CC[C@@H]1C(=O)OC[C@@H]1Cc1cncn1C
inactive: fluorescence ratio [2] 0.93 | inhibition [3] -5.94% | inhibition [4] 1.44% | fluorescence ratio [5] 0.86 | z-score [6] -0.47 | mean signal [7] 280 | remaining activity [12] 110%

CCCCC[C@H](O)/C=C/[C@H]1[C@H](O)CC(=O)[C@@H]1CCCCCCC(=O)O
70.2% and 67.7% and 65.5%: viability [1]
-0.367 and -0.604: z-score [22, 33]
inactive: survival [13] 35.2 and 136 | parasite load remaining [1] 87.1% and 65% and 24% | fluorescence ratio [2] 0.87 | inhibition [3] -3.71% | inhibition [4] -0.39% | fluorescence ratio [5] 0.98 | z-score [6] -0.575 | mean signal [7] 268 | remaining activity [12] 115% | outcome [14] | outcome [15] | outcome [16] | outcome [17] | outcome [18] | outcome [19] | outcome [20] | outcome [21] | z-score [22, 32] -0.41 and -0.106 | z-score [11] 0.265 and 0.315

CC(=O)N1CCN(c2ccc(OC[C@H]3CO[C@](Cn4ccnc4)(c4ccc(Cl)cc4Cl)O3)cc2)CC1
active: AC50 [16] 23.5 µM
0.853 and 1.14: z-score [22, 33]
inactive: period change [23] -0.195 h | survival [13] 3.25 | inhibition [24] -5% | fluorescence ratio (interference) [25] 1 | fluorescence ratio [2] 0.93 | inhibition [3] 4.36% | inhibition [4] 13.8% | fluorescence ratio [5] 0.91 | z-score [6] 0.168 | mean signal [7] 283 | remaining activity [12] 114% | outcome [14] | outcome [26] | z-score [22, 32] 1.22 and -0.0928 | luciferase signal [27] 40 AU | z-score [11] -1.2 and -0.985 and -1.05

C[C@@H]1C[C@H]2[C@@H]3CCC4=CC(=O)C=CC4(C)[C@@]3(F)[C@@H](O)CC2(C)[C@@]1(O)C(=O)CO (some centres not stated)
inactive: mean signal [7] 285

Cc1sc(N)c(C(=O)c2cccc(C(F)(F)F)c2)c1C
9130 and 9190: cell count [9, 31]
inactive: parasite load remaining [1] 28.2% | fluorescence ratio [2] 0.94 | inhibition [3] -3.71% | inhibition [4] -1.97% | fluorescence ratio [5] 0.97 | z-score [6] 0.715 | mean signal [7] 276 | remaining activity [12] 120% | fold change [9, 28] 0.904 and 0.931 | z-score [11] 1.27 and 1.38
8250 and 8560: cell count [9, 30]
69.8%: viability [1]
0.769 and 0.712: fold change [9, 29]

C#C[C@]1(O)CC[C@H]2[C@@H]3CCC4=Cc5oncc5CC4(C)[C@H]3CCC21C (some centres not stated)
1.79: fold change [9, 29]
8170: cell count [9, 31]
7310: cell count [9, 30]
inactive: period change [23] 0.035 h | inhibition [24] 0% | fluorescence ratio (interference) [25] 1 | mean signal [7] 250 | fold change [9, 28] 0.894 | outcome [26] | z-score [11] -0.725

CC1(C)O[C@@H]2C[C@H]3[C@@H]4CCC5=CC(=O)C=CC5(C)[C@@]4(F)[C@@H](O)CC3(C)C2(C(=O)CO)O1 (some centres not stated)
inactive: mean signal [7] 258

CCCN1CC(CSC)CC2c3cccc4[nH]cc(c34)CC21 (configuration not stated)
inactive: outcome [6] | mean signal [7] 184 | fold change [9, 28] 0.922 | z-score [11] -0.235
9040: cell count [9, 30]
1.17: fold change [9, 29]
9810: cell count [9, 31]

Nc1nc2ccc(Cl)cc2c2nc(-c3ccco3)nn12
7130 and 7040 and 7980: cell count [9, 30]
75.1%: viability [1]
inactive: period change [23] 0.275 h | parasite load remaining [1] 21.2% | inhibition [24] -2% | fluorescence ratio (interference) [25] 1 | fluorescence ratio [2] 0.95 | inhibition [3] -2.77% | inhibition [4] -6.26% | fluorescence ratio [5] 0.95 | z-score [6] 0.671 | mean signal [7] 260 | remaining activity [12] 120% | fold change [9, 28] 1.05 and 0.991 and 1.02 | outcome [26] | z-score [11] 0.585 and 0.89 and -0.13
0.947 and 1.47 and 1: fold change [9, 29]
6800 and 7110 and 7830: cell count [9, 31]

COc1cc(CNC(=O)CCCC/C=C\C(C)C)ccc1O
inactive: parasite load remaining [1] 83.7% | fluorescence ratio [2] 0.95 | inhibition [3] -6.73% | inhibition [4] 1.44% | fluorescence ratio [5] 0.9 | z-score [6] 1.86 | mean signal [7] 250
75.2%: viability [1]
